The record followed here is the supplement of paper PMC9177965.

Molecules are shown by their SMILES. Values joined by “and” are separate entries in the source; they are usually repeats but may differ in a detail not shown here. Equal values may be shown once.

The assay has as its system HT29 sg-Ctrl (RNF43 wildtype). Description: cell viability activity relative to DMSO (negative = inhibition); higher = more viable cells (less growth inhibition). Conditions: 5 µM; 96 h. The method, then:
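Broad Repurposing Library primary screen at a single dose of 5 uM. HT29 sg-Ctrl and HT29 RNF43 G659fs CRISPR-edited isogenic cells were seeded at 2500 cells/well in 384-well plates in duplicate and treated for 96 h. Viability was read by CellTiter-Glo and reported as % activity relative to DMSO, with MG132 as the positive control (negative = growth inhibition).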
With `CC1CC(C)C(=O)C(C(O)CC2CC(=O)NC(=O)C2)C1` (centres undefined), the cell viability activity was -81.2%.
`CC[C@@H](C(=O)[C@@H](C)[C@@H](O)[C@H](C)[C@@H]1O[C@@H]([C@@H](CC)C(=O)O)CC[C@@H]1C)[C@H]1O[C@]2(C=C[C@@H](O)[C@]3(CC[C@@](C)([C@H]4CC[C@](O)(CC)[C@H](C)O4)O3)O2)[C@H](C)C[C@@H]1C`: the cell viability activity was -71.9%.
In the case of `O=Cc1cn(Cc2ccc(Cl)cc2)c2ccccc12`, the cell viability activity is -88.6%.
For `COc1cc2cc(c1Cl)N(C)C(=O)C[C@H](OC(=O)C(C)C)[C@]1(C)O[C@@H]1[C@H](C)[C@@H]1C[C@@](O)(NC(=O)O1)[C@H](OC)/C=C/C=C(\C)C2`, the cell viability activity was -61.7%.
Regarding `C[C@@H]1CC[C@@]2(OC1)O[C@H]1C[C@H]3[C@@H]4CC=C5C[C@@H](O[C@@H]6O[C@H](CO)[C@@H](O[C@@H]7O[C@@H](C)[C@H](O)[C@@H](O)[C@H]7O)[C@H](O)[C@H]6O[C@@H]6O[C@@H](C)[C@H](O)[C@@H](O)[C@H]6O)CC[C@]5(C)[C@H]4CC[C@]3(C)[C@H]1[C@@H]2C`, the cell viability activity is -63.5%.
Turning to `CCNC(=O)C[C@@H]1N=C(c2ccc(Cl)cc2)c2cc(OC)ccc2-n2c(C)nnc21`, the cell viability activity was -59.5%.
Then `C/C1=C/C[C@@H](/C(C)=C/c2csc(C)n2)OC(=O)C[C@H](O)C(C)(C)C(=O)[C@H](C)[C@@H](O)[C@@H](C)CCC1`, with -42.3%; and `COc1cccc2c1C(=O)c1c(O)c3c(c(O)c1C2=O)C[C@@](O)(C(=O)CO)C[C@@H]3O[C@H]1C[C@H](N2CCO[C@H](OC)C2)[C@H](O)[C@H](C)O1`, with -95.3%.
As for `O=C1/C(=C/c2ccccc2)C[C@@]2(O)C3Cc4ccc(O)c5c4[C@@]2(CCN3CC2CC2)[C@H]1O5`, the figure is -66%.
Then `Clc1cccc(SC2CCNCC2)n1`, with -64.7%; and `CC[C@H]1CN2CCc3cc(OC)c(OC)cc3[C@@H]2C[C@@H]1C[C@H]1NCCc2cc(OC)c(OC)cc21`, with -92.7% and -98.3%; and `NC(=O)c1cn([C@@H]2O[C@H](CO)[C@@H](O)[C@H]2O)c2ncnc(N)c12`, with -93%.
Consider `Cn1c(COP(=O)(NCCBr)NCCBr)cnc1[N+](=O)[O-]`, for which the cell viability activity is -27.3%.
For the molecule `C[C@H]1CCC/C=C/[C@@H]2C[C@H](O)C[C@H]2[C@H](O)/C=C/C(=O)O1`, the cell viability activity is -98.3% and -96.8%.
